# Laboratory results published in PMC7862700, “An all-to-all approach to the identification of sequence-specific readers for epigenetic DNA modifications on cytosine”.
# Legend:
# Experiment in all cases: DAPPL (digital affinity profiling via proximity ligation, sequencing); 10 mM Tris-HCl pH 7.5, 50 mM NaCl, 1 mM DTT, 4% glycerol, room temperature, 30 min; GST-TFs on glutathione beads, 16-mer random dsDNA library, 0.1% formaldehyde crosslink after washing; high values mean tight binding
# Settings in all cases: protein: recombinant; tags: N-terminal GST; dsDNA, one strand shown
# FLI1 = molecular target: T1, FLI1 (Homo sapiens, UniProt Q01543 1-452)
# T1 sequence: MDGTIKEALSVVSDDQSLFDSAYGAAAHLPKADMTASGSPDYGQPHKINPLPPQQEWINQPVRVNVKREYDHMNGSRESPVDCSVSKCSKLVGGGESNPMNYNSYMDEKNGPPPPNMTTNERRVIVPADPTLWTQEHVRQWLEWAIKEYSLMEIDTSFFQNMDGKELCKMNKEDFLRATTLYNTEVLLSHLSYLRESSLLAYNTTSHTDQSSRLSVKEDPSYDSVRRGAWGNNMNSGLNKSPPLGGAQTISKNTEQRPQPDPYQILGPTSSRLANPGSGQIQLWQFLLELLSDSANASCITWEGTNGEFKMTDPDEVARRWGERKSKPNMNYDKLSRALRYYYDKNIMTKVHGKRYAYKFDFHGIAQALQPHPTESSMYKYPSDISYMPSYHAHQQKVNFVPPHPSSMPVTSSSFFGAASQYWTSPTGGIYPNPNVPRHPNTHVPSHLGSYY
# Outline: (§1)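 Binding signal is defined as a hexamer's read frequency for one factor over its frequency for the tag-only sample. To obtain reads, GST-fused human transcription factors were expressed in yeast, captured on glutathione beads, barcoded with DNA and pooled with that sample. Pools met 200 nmole of a 16-mer random double-stranded DNA library in Tris/NaCl/DTT/glycerol buffer for 30 min at room temperature before washing, 0.1% formaldehyde crosslinking, proximity ligation (BsaI/T4 ligase, 1 h, 37 °C), PCR and Illumina NextSeq500 sequencing.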
# ELK1 = molecular target: T2, ELK1 (Homo sapiens, UniProt P19419 1-428)
# T2 sequence: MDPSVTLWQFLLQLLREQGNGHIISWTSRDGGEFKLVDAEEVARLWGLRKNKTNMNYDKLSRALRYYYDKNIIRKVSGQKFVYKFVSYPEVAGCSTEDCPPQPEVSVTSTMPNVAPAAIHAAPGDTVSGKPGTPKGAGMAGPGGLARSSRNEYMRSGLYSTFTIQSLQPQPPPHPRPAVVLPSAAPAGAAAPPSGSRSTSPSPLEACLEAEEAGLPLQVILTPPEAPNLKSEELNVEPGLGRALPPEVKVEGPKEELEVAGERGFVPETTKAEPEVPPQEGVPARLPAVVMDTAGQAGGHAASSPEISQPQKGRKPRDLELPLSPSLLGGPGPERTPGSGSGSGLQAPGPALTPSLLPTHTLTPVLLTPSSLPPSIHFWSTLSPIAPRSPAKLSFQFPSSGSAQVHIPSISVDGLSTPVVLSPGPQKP
# Outline: as §1
# GABPA = molecular target: T3, GABPA (Homo sapiens, UniProt Q06546 1-454)
# T3 sequence: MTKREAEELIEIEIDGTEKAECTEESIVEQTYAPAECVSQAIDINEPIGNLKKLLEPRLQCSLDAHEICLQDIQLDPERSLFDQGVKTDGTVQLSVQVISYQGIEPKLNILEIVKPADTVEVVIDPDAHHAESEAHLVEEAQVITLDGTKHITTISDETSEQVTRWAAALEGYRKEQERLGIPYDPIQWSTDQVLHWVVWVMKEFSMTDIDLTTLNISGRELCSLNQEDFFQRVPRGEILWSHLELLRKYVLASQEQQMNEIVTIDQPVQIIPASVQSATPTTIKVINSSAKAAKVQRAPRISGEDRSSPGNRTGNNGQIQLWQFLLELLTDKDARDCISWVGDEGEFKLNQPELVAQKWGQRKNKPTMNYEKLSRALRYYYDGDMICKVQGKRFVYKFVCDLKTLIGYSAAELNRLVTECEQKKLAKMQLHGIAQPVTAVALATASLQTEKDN
# Outline: as §1
# ERG = molecular target: T4, ERG (Homo sapiens, UniProt P11308 1-479)
# T4 sequence: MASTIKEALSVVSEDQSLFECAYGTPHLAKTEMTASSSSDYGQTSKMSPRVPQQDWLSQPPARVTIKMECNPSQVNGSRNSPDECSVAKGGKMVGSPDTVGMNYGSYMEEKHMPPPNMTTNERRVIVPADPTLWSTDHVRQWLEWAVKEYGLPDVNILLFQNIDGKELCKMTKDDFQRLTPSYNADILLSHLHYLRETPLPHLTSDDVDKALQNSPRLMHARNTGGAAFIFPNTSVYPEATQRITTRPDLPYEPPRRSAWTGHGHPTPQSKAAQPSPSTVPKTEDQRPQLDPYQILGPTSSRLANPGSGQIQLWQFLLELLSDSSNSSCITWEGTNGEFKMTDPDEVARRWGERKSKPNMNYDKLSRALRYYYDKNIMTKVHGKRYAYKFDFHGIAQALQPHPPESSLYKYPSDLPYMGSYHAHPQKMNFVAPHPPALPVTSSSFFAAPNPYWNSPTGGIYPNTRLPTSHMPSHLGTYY
# Outline: as §1
# ELF1 = ELF1 (Homo sapiens, UniProt P32519 1-619)
# Chain of ELF1 (P32519 whole entry): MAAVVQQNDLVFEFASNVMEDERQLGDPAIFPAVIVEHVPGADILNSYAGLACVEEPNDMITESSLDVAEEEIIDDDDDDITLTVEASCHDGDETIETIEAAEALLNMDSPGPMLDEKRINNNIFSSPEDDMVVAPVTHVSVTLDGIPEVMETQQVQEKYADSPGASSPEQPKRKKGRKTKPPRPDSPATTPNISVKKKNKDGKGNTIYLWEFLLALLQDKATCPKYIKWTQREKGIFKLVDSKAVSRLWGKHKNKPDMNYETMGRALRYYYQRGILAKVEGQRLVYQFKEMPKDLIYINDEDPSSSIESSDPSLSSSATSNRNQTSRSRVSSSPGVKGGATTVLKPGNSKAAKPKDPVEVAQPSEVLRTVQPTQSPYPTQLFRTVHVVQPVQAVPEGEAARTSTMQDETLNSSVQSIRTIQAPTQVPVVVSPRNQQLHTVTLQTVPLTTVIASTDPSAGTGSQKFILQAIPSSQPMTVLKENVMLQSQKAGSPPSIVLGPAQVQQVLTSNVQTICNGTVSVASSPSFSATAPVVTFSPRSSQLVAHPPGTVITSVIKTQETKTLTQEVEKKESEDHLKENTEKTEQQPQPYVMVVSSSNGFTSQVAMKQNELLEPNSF
# Outline: as §1
# EHF = molecular target: T5, EHF (Homo sapiens, UniProt Q9NZC4 1-300)
# T5 sequence: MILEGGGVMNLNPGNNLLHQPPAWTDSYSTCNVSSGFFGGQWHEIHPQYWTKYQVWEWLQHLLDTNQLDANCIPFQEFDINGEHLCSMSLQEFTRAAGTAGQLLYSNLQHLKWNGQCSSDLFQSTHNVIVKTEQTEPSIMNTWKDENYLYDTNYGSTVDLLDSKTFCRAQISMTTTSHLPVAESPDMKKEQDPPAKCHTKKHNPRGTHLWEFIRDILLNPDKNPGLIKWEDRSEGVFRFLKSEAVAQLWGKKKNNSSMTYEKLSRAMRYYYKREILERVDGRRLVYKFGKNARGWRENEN
# Outline: as §1
# SPI1 = SPI1 (Homo sapiens, UniProt P17947 1-270)
# Outline: as §1
# SPIB = SPIB (Homo sapiens, UniProt Q01892 1-262)
# Chain of SPIB (Q01892 whole entry): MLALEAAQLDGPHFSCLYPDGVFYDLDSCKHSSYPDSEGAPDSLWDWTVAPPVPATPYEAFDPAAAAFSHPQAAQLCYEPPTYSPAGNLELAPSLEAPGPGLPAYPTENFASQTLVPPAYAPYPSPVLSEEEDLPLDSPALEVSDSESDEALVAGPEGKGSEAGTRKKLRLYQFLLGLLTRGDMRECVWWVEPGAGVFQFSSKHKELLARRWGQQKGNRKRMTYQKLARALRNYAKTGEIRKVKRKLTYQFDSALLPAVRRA
# Outline: as §1
# ELK3 = molecular target: T6, ELK3 (Homo sapiens, UniProt P41970 1-407)
# T6 sequence: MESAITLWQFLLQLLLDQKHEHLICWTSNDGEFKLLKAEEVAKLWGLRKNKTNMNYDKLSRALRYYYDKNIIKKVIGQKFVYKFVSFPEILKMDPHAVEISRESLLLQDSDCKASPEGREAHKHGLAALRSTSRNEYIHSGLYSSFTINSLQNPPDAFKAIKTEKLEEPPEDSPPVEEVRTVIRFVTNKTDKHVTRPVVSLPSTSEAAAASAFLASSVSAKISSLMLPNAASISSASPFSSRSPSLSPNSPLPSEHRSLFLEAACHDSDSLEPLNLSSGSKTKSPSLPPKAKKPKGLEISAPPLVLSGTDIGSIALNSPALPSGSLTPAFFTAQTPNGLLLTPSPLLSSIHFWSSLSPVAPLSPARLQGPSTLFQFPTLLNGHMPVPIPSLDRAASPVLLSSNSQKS
# Outline: as §1
# FEV = molecular target: T7, FEV (Homo sapiens, UniProt Q99581 1-238)
# T7 sequence: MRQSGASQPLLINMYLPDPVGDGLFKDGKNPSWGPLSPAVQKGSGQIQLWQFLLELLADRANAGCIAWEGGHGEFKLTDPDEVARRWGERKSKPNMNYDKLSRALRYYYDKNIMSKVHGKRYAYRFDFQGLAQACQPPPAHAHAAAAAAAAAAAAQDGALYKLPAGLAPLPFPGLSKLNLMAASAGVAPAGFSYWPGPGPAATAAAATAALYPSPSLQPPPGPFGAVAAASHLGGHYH
# Outline: as §1
# ETV5 = ETV5 (Homo sapiens, UniProt P41161 1-510)
# Chain of ETV5 (P41161 whole entry): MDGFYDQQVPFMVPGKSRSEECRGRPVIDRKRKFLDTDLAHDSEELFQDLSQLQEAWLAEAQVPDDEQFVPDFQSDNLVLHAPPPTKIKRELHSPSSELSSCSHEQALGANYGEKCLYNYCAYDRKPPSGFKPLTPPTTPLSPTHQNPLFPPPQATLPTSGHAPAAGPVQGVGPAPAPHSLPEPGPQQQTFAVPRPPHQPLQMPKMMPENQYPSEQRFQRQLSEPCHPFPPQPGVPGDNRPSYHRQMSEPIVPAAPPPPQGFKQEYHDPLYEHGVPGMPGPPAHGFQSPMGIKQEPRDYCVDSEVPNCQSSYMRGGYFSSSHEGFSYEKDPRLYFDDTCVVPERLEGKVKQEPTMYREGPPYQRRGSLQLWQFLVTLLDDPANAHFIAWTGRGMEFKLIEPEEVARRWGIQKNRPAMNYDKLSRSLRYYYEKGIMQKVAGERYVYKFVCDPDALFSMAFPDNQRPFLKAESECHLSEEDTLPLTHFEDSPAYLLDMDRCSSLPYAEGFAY
# Outline: as §1
# SPIC = molecular target: T8, SPIC (Homo sapiens, UniProt Q8N5J4 1-248)
# T8 sequence: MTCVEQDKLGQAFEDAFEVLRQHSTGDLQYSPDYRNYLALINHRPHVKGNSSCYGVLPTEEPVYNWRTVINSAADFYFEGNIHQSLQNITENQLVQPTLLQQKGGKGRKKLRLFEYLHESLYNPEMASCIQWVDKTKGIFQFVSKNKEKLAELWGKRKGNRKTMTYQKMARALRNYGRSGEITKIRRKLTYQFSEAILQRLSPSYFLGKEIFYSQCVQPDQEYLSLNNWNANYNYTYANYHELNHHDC
# Outline: as §1
# ELF4 = ELF4 (Homo sapiens, UniProt Q99607 1-663)
# Chain of ELF4 (Q99607 whole entry): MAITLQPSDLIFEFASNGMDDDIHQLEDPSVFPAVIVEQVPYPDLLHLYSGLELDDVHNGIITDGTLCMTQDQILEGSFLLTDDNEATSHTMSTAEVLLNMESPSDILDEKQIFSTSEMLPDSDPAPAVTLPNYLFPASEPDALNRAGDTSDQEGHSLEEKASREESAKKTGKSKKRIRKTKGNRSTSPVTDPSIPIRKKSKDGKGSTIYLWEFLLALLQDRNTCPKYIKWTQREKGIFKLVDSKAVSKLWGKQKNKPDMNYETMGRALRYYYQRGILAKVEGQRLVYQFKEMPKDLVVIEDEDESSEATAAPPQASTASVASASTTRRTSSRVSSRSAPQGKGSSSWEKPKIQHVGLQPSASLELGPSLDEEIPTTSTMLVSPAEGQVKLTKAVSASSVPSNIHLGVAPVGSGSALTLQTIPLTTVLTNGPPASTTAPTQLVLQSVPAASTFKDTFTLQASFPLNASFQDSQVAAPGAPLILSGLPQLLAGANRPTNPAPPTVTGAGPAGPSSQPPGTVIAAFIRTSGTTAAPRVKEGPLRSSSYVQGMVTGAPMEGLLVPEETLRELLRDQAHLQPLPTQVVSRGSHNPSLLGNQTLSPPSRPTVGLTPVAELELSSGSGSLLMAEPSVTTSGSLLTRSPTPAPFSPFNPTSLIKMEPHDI
# Outline: as §1
# ETV1 = ETV1 (Homo sapiens, UniProt P50549 1-477)
# Chain of ETV1 (P50549 whole entry): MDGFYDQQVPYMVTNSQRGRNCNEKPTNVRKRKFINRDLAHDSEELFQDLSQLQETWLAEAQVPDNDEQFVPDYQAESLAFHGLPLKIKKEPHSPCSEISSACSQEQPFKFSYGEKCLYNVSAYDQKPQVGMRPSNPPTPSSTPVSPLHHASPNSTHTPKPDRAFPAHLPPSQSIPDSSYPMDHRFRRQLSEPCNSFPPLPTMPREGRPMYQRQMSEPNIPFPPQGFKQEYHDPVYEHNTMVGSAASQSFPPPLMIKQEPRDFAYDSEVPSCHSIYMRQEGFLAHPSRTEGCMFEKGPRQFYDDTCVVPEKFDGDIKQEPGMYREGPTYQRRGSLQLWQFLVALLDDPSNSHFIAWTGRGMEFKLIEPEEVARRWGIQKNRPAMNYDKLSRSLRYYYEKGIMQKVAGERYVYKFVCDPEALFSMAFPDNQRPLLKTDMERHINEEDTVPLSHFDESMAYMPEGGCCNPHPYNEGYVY
# Outline: as §1
# ERF = molecular target: T9, ERF (Homo sapiens, UniProt P50548 1-548)
# T9 sequence: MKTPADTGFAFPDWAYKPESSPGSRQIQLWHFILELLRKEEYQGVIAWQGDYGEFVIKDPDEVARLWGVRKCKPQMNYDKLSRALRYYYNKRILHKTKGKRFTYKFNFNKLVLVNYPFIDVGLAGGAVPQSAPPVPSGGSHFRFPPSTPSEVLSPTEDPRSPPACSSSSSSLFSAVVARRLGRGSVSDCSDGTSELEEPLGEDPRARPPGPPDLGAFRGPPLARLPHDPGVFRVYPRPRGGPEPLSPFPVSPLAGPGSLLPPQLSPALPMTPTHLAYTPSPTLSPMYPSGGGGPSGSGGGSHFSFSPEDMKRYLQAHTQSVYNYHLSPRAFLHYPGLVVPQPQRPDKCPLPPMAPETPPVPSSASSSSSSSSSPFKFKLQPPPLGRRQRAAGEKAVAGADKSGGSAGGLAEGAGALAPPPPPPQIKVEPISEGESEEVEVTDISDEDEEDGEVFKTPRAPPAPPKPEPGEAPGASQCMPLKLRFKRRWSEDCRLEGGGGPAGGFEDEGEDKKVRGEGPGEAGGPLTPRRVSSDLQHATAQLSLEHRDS
# Outline: as §1
# ETV3L = molecular target: T10, ETV3L (Homo sapiens, UniProt Q6ZN32 1-361)
# T10 sequence: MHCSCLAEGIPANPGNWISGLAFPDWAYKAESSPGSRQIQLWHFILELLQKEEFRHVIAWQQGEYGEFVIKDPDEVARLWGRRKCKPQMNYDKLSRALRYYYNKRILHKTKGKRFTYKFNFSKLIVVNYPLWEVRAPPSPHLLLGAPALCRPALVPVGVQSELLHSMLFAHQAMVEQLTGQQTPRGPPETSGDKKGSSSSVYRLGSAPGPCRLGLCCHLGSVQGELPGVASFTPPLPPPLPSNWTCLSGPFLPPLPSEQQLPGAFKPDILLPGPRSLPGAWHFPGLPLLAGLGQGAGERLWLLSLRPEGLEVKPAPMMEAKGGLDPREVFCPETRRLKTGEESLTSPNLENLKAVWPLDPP
# Outline: as §1
# ETS2 = molecular target: T11, ETS2 (Homo sapiens, UniProt P15036 1-469)
# T11 sequence: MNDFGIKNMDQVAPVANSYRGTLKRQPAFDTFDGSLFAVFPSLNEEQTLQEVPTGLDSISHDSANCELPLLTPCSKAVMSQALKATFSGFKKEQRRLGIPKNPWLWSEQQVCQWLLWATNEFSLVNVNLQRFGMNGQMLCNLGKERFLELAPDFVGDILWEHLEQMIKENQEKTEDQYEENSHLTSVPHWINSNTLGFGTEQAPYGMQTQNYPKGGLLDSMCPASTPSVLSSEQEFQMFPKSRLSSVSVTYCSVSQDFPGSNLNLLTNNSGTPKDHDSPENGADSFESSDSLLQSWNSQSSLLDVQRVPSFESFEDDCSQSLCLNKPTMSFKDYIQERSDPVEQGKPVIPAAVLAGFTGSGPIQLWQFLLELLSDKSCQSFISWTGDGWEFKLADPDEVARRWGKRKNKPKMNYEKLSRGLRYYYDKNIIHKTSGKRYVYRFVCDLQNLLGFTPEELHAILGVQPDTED
# Outline: as §1
# SPDEF = molecular target: T12, SPDEF (Homo sapiens, UniProt O95238 1-335)
# T12 sequence: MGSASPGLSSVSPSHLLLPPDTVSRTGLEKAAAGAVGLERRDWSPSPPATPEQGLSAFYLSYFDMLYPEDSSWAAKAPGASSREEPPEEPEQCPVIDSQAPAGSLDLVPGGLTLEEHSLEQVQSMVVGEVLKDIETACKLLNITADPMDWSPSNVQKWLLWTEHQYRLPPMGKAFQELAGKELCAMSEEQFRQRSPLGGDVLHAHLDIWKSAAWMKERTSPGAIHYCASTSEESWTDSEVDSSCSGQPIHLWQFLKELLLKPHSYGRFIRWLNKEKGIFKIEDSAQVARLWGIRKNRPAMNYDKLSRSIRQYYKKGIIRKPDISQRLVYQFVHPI
# Outline: as §1
# ETV3 = molecular target: T13, ETV3 (Homo sapiens, UniProt P41162-2 1-143)
# T13 sequence: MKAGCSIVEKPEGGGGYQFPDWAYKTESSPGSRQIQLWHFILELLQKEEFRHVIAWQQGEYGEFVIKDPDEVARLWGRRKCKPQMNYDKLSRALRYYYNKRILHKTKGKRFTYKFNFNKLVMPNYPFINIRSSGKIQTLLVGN
# Outline: as §1
# ETV6 = ETV6 (Homo sapiens, UniProt P41212 1-452)
# Chain of ETV6 (P41212 whole entry): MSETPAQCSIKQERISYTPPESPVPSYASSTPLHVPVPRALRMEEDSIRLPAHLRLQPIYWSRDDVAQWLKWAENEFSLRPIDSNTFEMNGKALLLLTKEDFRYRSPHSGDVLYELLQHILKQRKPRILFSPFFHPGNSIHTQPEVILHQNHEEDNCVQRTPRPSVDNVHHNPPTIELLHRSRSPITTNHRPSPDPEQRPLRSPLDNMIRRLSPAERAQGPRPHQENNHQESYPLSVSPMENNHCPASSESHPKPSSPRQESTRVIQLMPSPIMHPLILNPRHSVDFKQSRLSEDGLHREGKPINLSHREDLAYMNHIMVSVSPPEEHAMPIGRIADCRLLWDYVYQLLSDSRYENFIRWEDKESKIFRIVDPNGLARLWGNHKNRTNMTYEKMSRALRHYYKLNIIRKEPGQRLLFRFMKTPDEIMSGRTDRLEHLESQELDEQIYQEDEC
# Outline: as §1
sequence,measurement,setting,value
CGTCGC,binding signal,FLI1,"1.31 fold enrichment (6-mer frequency, TF over GST control)"
same,binding signal,ELK1,"1.2 fold enrichment (6-mer frequency, TF over GST control)"
same,binding signal,GABPA,"1.24 fold enrichment (6-mer frequency, TF over GST control)"
same,binding signal,ERG,"1.19 fold enrichment (6-mer frequency, TF over GST control)"
same,binding signal,ELF1,"1.21 fold enrichment (6-mer frequency, TF over GST control)"
same,binding signal,EHF,"1.14 fold enrichment (6-mer frequency, TF over GST control)"
same,binding signal,SPI1,"1.21 fold enrichment (6-mer frequency, TF over GST control)"
same,binding signal,SPIB,"1.25 fold enrichment (6-mer frequency, TF over GST control)"
same,binding signal,ELK3,"1.09 fold enrichment (6-mer frequency, TF over GST control)"
same,binding signal,FEV,"1.14 fold enrichment (6-mer frequency, TF over GST control)"
same,binding signal,ETV5,"1.12 fold enrichment (6-mer frequency, TF over GST control)"
same,binding signal,SPIC,"1.07 fold enrichment (6-mer frequency, TF over GST control)"
same,binding signal,ELF4,"1.06 fold enrichment (6-mer frequency, TF over GST control)"
same,binding signal,ETV1,"1.3 fold enrichment (6-mer frequency, TF over GST control)"
same,binding signal,ERF,"1.3 fold enrichment (6-mer frequency, TF over GST control)"
same,binding signal,ETV3L,"1.13 fold enrichment (6-mer frequency, TF over GST control)"
same,binding signal,ETS2,"1.14 fold enrichment (6-mer frequency, TF over GST control)"
same,binding signal,SPDEF,"1.24 fold enrichment (6-mer frequency, TF over GST control)"
same,binding signal,ETV3,"1.2 fold enrichment (6-mer frequency, TF over GST control)"
same,binding signal,ETV6,"1.2 fold enrichment (6-mer frequency, TF over GST control)"
